Most compounds without a hit are left out; they make up all but 3.5% or so of the library.
MITF inh: MITF inhibitors, primary screen, biochemical, AlphaScreen, human | Microphthalmia-associated transcription factor (Homo sapiens), O75030 | AlphaScreen MITF homodimerization, bead proximity signal | inhibition, % at 2.6 µM | 0.91% of 650,000 active | AID 1259374, 2018; in the data active = inhibition above about 50%;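 also: 0% = vehicle wells with protein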
TEAD-YAP inh: TEAD-YAP interaction inhibition, primary screen, TEAD-YAP interaction inhibitor project, luminescence, HEK-TIYL cells | AID 1259422, 2018 | inhibition, % at 9.12 µM | 1.4% of 640,000 active | TEAD-Gal4/YAP UAS-luciferase luminescence; in the data active = inhibition above about 32%;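 also: 0% = median of test compound wells and 100% = reference inhibitor wells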
FBW7 activator: FBW7 E3 ligase activators, primary screen, biochemical, AlphaScreen, human. normalized activity (activation), % at 26.1 µM. AlphaScreen FBW7–phospho-cyclin E peptide binding, activator screen. F-box/WD repeat-containing protein 7 (Homo sapiens), Q969H0. 0.13% of 650,000 active; in the data active = normalized activity above about 1.9%;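 also: purified mutant Fbw7 with reduced substrate affinity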
GPR151 activ: activators of human GPR151, primary screen, cell-based, PathHunter beta-arrestin, luminescence. activation, % at 11.2 µM. PathHunter beta-arrestin GPR151 cells. 1% of 650,000 active. G-protein coupled receptor 151 (Homo sapiens), Q8TDV0; in the data active = activation above about 4.9%;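 also: 0% = median of compound wells and 100% = cells with positive control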
Target sequence (Q8TDV0 whole entry, looked up): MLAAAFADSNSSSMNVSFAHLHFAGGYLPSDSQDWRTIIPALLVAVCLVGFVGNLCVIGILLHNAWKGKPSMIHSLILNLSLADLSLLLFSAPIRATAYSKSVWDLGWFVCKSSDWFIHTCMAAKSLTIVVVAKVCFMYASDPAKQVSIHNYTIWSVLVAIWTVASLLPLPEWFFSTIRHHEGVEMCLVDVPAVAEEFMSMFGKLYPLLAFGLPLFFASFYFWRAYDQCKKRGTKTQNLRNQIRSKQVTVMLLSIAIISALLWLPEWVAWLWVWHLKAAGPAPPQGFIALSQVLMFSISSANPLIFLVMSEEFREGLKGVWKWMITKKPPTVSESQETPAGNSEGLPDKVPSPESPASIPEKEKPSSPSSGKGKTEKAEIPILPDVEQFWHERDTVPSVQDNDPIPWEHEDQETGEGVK
Active calls of the source: *.

SMILES	MITF inh	TEAD-YAP inh	FBW7 activator	GPR151 activ
CC/C(Cc1ccccc1)=N\NC(=O)CCc1ccccc1	-12	-1	0	2
CC(=O)c1c(C)[nH]c(C(=O)CSc2nnnn2-c2cccc(C)c2)c1C	11	33*	0	2
CC(=O)c1ccc(-c2cc(F)cc3c2OC(CNC(=O)c2c(C)noc2C)C3)s1 (stereo not drawn)	0	4	0	1
Cc1ccc(-c2cc(C#N)c(NC(=O)c3cccs3)o2)cc1	-6	-22	0	1
COc1cc(/C=C(\C#N)C(=O)Nc2ccc(O)cc2)cc(Cl)c1O	3	54*	0	0
Cc1ccccc1C1C(C#N)=C(N)N(N(C)C)C2=C1C(=O)CC(c1ccccc1)C2 (stereo not drawn)	-4	64*	0	-1
O=C(/C=C/Nc1ccccc1I)c1ccccc1	-1	91*	0	-5
Oc1cccc(Nc2nc(-c3cccnc3)cs2)c1	9	45*	0	-2
CCOC(=O)C(C)(C)Sc1ncnc2c1c(-c1ccccc1)cn2-c1ccc(OC)cc1	-32	5	0	-1
Cc1nc(CN2CCN(C(=O)CCl)CC2)cs1	4	48*	0	4
Cc1occc1C(=O)NCc1ccco1	41	-3	0	-1
CCn1cnc2c(cnn2-c2ccc(F)cc2)c1=O	1	-18	0	0
Cc1cccc(-n2ncc3c(Nc4cccc5ccccc45)ncnc32)c1	19	32*	0	-1
C=CCNc1nc2c(c(=O)n(C)c(=O)n2C)n1CCCCCC	12	47*	0	0
CCOC(=O)c1ccc(-n2c(C)c3cnc4nn(-c5ccccc5)c(=O)c-4cc3c2C)cc1	-4	-5	0	-3
O=C(Nc1ccc(N2CCOCC2)cc1)c1cc([N+](=O)[O-])ccc1Br	-8	43*	0	-1
COC(=O)c1ccc(CN2CCC(c3nc4ccccc4[nH]3)CC2)cc1	23	4	1	-1
O=C(CCl)N(C1CCCC1)C1CCS(=O)(=O)C1 (stereo not drawn)	4	65*	1	-1
CCN1C(=O)c2ccc(C(=O)Nc3cc(C(=O)O)cc(C(=O)O)c3)cc2C1=O	1	4	0	2
COc1ccccc1NC(=O)CSc1nnc(-c2ccccn2)n1-c1ccccc1OC	15	42*	0	2
CC(C)n1cnc2c(NCCc3ccc(O)cc3)nc(Nc3ccc4ncccc4c3)nc21	4	39*	0	2
NS(=O)(=O)c1cc(C(=O)NCCOc2ccc(Cl)cc2)c(Cl)cc1Cl	-7	37*	0	-1
Cc1noc(C)c1-c1cccc(C(=O)NCCOc2ccccc2)n1	-14	-44	0	1
COC(=O)C(C)n1c(=O)c2c(nc3n(-c4cc(C)cc(C)c4)c(C)c(C)n23)n(C)c1=O (stereo not drawn)	-11	12	0	0
CC1Cc2ccccc2N1C(=O)CSc1nnc(Cc2cccs2)n1C (stereo not drawn)	-4	47*	0	0
SMILES	MITF inh	TEAD-YAP inh	FBW7 activator	GPR151 activ
C=CCNC(=O)C(C)N(c1ccc(C)cc1)S(C)(=O)=O (stereo not drawn)	0	5	0	-2
Cc1ccc(C)c(C(=O)COC(=O)c2cccc(NC(=O)Cc3ccccc3)c2)c1	1	42*	0	0
Cc1cc(NC(=O)CSc2nc3ccccc3c(=O)n2CCC(=O)N2CCN(c3ccccc3)CC2)n[nH]1	-2	-3	0	2
OC1CCC(Nc2nc(Nc3ccc(N4CCOCC4)cc3)c3ncn(-c4ccccc4)c3n2)CC1 (stereo not drawn)	21	38*	0	1
CCOC(=O)c1cnc(Nc2nc3ccccc3o2)nc1C	-1	44*	0	-2
COc1ccc(OC)c(C2CNC(=O)C2)c1 (stereo not drawn)	0	2	0	0
Cc1cccc(NC(=O)c2ccc(C(C)(C)C)cc2)n1	-2	45*	0	-5
COc1ccccc1CN(CCCN(C)C)CCCN(C)C	34	3	0	1
COc1ccc(/C(N)=N/OC(=O)COc2ccc(Br)cc2)cc1OC	-5	-4	0	1
CCOc1ccccc1N1C(=O)NC(=O)/C(=C/c2ccco2)C1=O	38	-3	-1	1
O=C(Nc1ccc(Oc2ccccc2)cc1)c1ccc(F)c(S(=O)(=O)NC2CCCCC2)c1	11	58*	0	-2
COCCN=C1NN=C(c2ccc(C)cc2)CS1	-1	-25	0	1
CCOC(=O)c1sc(N)c(C(=O)Nc2ccccc2OC)c1C	2	54*	0	0
CC(=O)Nc1ccc(NC(=O)c2cnc(-c3csc4ccccc34)s2)cc1	-3	-4	0	-3
CNC(=O)c1cccnc1Nc1cc(NC(=O)Cc2ccc(OC)cc2)ncc1C(F)(F)F	-10	70*	0	3
C/C(=C\c1ccco1)C1C(C#N)=C(N)Oc2n[nH]c(C)c21 (stereo not drawn)	2	-8	0	1
Cc1sc2ncnc(Oc3cccc4cccnc34)c2c1C	-4	-7	0	-1
FC(F)(F)c1cccc(CNc2ncnc3sccc23)c1	-13	46*	0	4
CC(C)CN1CCN(Cc2cnc(N(C)C)s2)CC1CCO (stereo not drawn)	15	6	0	2
COc1ccc(-c2nc(NCc3ccccc3)c3ncn(-c4ccccc4)c3n2)cn1	-1	8	0	-1
COc1c(C)c2c(c(O)c1C/C=C(\C)CCC(=O)OCCN1CCOCC1)C(=O)OC2	-4	48*	0	-2
O=c1cc(C(F)(F)C(F)(F)F)oc2ccc([N+](=O)[O-])cc12	13	4	1	0
CC(C)n1nc(C(=O)NN)c2ccccc2c1=O	-7	51*	0	0
COc1ccc(N2C(SC)=NC(=Nc3ccc(C)cc3)C23CCC(C(C)(C)C)CC3)cc1 (stereo not drawn)	13	2	0	0
COc1cccc(CNC(=O)c2cc3oc4ccccc4c3n2C)c1	5	18	0	0
SMILES	MITF inh	TEAD-YAP inh	FBW7 activator	GPR151 activ
COc1cccc(N2C(=O)/C(=C/C=C/c3ccco3)C(=O)NC2=S)c1	57*	6	1	-2
CC(C)c1cc(C(=O)NCc2ccco2)nn1-c1nc2ccccc2s1	-2	78*	0	1
CC(=O)N(C)C1=C(N2CCCCC2)C(=O)c2ccccc2C1=O	0	91*	0	-1
COc1ccc(Cc2cnc(NC(=O)COc3ccccc3OC)s2)cc1	-1	48*	1	1
Cc1ccc2sc(-c3ccc(NC(=O)C(C)(C)C)cc3)nc2c1	-5	37*	0	0
O=C(O)c1c(CNCc2ccccc2Cl)c2ccccc2n1Cc1ccccc1F	12	14	0	-1
Cc1ccn2cc(-c3ccc(NC(=O)CCc4ccccc4)cc3)nc2n1	-9	-26	0	-2
N=c1c2c(-c3ccccc3)c(-c3ccccc3)n(Cc3ccco3)c2ncn1CCO	15	68*	0	-2
COc1ccc(C2=NS(=O)(=O)N(C)C(C(=O)Nc3ccc4c(c3)OCO4)=C2)cc1OC	9	18	0	3
O=S(=O)(NCCc1ccc(Cl)cc1)c1ccc(F)c(F)c1	-11	0	0	1
CC12CCC(C(=O)Nc3ccc4c(c3)OCCO4)(CC1=O)C2(C)C (stereo not drawn)	2	62*	0	0
CC(Oc1ccc(Br)cc1Cl)C(=O)Nc1ccncc1 (stereo not drawn)	-3	48*	0	4
Cc1sc(NC(=O)COc2ccccc2)c(C(N)=O)c1-c1ccccc1	4	75*	0	0
OC1CCN(c2ccc(Nc3nccc(-c4cncc(N5CCOCC5)c4)n3)cc2)CC1	11	62*	0	0

Bioassay records: PubChem BioAssay, The Scripps Research Institute Molecular Screening Center
